Mcl1-Bid inh: Mcl-1/Bid interaction inhibition | Q07820 | TR-FRET Mcl-1/Bid-Dy647 peptide binding, 1536-well | inhibition, % at 21.7 µM | hit rate 0.97% among 220,000 | AID 1021;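 active = compounds that cut the binding signal by more than half at the single screening dose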;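 note: His-tagged Mcl-1 with europium anti-His antibody binding Bid BH3 peptide; 0% = Mcl-1 plus peptide wells and 100% = peptide-only wells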
GLD-1 TGE inh: GLD-1-TGE RNA interaction inhibition (C. elegans) | hit rate 0.44% among 320,000 | AID 2280 | Q17339 | purified GLD-1 + fluorescein TGE RNA, fluorescence polarization | inhibition, % at 5.96 µM;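 active = percent inhibition above a per-plate cutoff, the plate mean of test compounds plus 3 SD, cut at about 30% in these data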;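 note: 0% = DMSO wells with GLD-1 and probe and 100% = wells lacking GLD-1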
Target sequence (Q17339 whole entry, looked up): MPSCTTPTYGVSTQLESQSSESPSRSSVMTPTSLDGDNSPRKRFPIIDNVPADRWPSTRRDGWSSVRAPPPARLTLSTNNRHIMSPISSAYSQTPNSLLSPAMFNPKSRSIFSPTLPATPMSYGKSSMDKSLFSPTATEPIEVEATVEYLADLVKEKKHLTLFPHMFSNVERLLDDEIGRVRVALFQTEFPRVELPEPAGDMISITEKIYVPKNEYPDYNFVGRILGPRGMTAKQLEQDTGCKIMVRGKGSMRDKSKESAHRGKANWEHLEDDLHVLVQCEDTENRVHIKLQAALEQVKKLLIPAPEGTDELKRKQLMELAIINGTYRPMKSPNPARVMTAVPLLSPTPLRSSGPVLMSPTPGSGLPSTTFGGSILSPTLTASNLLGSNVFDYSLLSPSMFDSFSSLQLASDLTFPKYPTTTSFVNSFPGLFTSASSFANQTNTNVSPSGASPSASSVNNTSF
MCL1-BIM inh: disrupts human MCL1 binding to BIM-BH3 peptide. Q07820. GST-MCL1 / FITC-Bim-BH3 fluorescence polarization. inhibition, % at 10.9 µM. hit rate 0.68% among 320,000. AID 2057;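 active = inhibition above the mean inhibition of all tested compounds plus 3 SD, set per campaign, cut at about 40% in these data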;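 note: 0% = DMSO wells and 100% = unlabeled Bim-BH3 peptide control; higher means more loss of mP so more displacement of Bim peptide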
Bcl-xL primary: Bcl-xL (human) inhibition. Q07817. GST-Bcl-xL / FITC-Bim BH3 peptide fluorescence polarization. inhibition, % at 10.9 µM. hit rate 0.7% among 320,000. AID 2129;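 active = inhibition above the mean of all tested compounds plus 3 SD, cutoff set per campaign, cut at about 30% in these data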;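 note: 0% = DMSO wells and 100% = unlabeled Bim-BH3 peptide competitor; inhibitors lower millipolarization by displacing the labeled peptide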
Target sequence (Q07817 whole entry, looked up): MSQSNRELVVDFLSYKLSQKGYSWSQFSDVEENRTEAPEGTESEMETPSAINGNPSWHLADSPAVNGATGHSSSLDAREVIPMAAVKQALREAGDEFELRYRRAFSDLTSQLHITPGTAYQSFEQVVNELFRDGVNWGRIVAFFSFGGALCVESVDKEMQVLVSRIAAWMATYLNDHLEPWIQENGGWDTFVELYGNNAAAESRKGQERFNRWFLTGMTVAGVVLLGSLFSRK
Bim-Mcl-1: disrupts Bim peptide binding to human Mcl-1 | inhibition, % at 10 µM | Bead-based flow cytometry, Bim peptide-Mcl-1 binding | Q07820 | AID 1009 | hit rate 0.1% among 190,000; in the data active = inhibition above about 40%;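 note: 0% = no compound tracer wells and 100% = peptide blocker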
Mcl1 Noxa PPI: disrupts binding of human Mcl-1 to Noxa peptide; hit rate 1.5% among 220,000; AID 1022; TR-FRET Mcl-1/Noxa peptide binding, 2 h; inhibition, % at 21.7 µM; Q07820;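 active = compounds that cut the protein-peptide binding signal by more than 50% relative to plate controls in a single-dose test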;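 note: His-tagged Mcl-1 with rhodamine Noxa BH3 peptide and terbium anti-His antibody; 0% = Mcl-1 plus Noxa peptide wells and 100% = peptide-only wells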
The depositor's hits bear a star; . = no result shown. Rows were chosen to be rich in hits. Some 2.3% of all compounds tested hit in one or more screens of this group.

SMILES	Mcl1-Bid inh	GLD-1 TGE inh	MCL1-BIM inh	Bcl-xL primary	Bim-Mcl-1	Mcl1 Noxa PPI
FC(F)(F)c1nc(=S)c2ccccc2[nH]1	-47.7	.	.	.	86.0*	31.7
COc1ccc(N2CCN(C(CNC(=O)c3cccc(Cl)c3)c3cccnc3)CC2)cc1 (stereo unspecified)	-19.5	4.4	3.8	5.6	0.0	5.6
CN(C)c1cc(NC(=O)CNC(C)(C)CC(C)(C)C)c2ccccc2n1	-2.4	-2.1	1.2	1.0	-3.0	4.2
O=C1NC(c2ccc(Br)cc2)=N/C1=C/c1ccco1	33.0	0.9	11.5	12.7	-4.0	26.0
O=C(Cc1c(F)cccc1Cl)NCC(=O)OCc1ccccc1	.	-1.7	-5.0	1.9	.	.
CC(=O)N1CCn2c3c(c(=O)c4cc(C)ccc42)CCC31 (stereo unspecified)	-28.1	11.6	22.6	32.5*	0.0	-0.5
CCOC(=O)c1ccc(-c2c(-c3ccccc3OC)sc3ccc(OC)cc23)cc1F	.	0.3	.	.	.	.
CCCc1nc2c(C)ccc(C)c2c(N)c1CC	58.3*	3.6	5.6	6.4	0.0	21.9
CCOC(=O)c1nnc(-c2ccc(C)cc2)nc1Sc1ccccc1Cl	-2.6	7.9	-1.5	-3.2	2.0	14.0
Cc1ccc(NC(=O)CN2C(=O)N/C(=C\c3ccco3)C2=O)cc1	.	-1.9	.	.	.	.
CC(C)(C)CNC(=O)c1cccc2c1C(=O)c1ccc(N3CCCC3)cc1S2(=O)=O	.	31.6*	.	.	.	.
CCCCC/C=C\C/C=C\C/C=C\CCCCC(=O)O	.	4.7	16.3	3.0	.	.
COc1ccc2c(c1)c1ccc3c(c1n2C)C(=O)C=CC3=O	33.4	.	.	.	.	102.5*
CCOC(=O)N1CCC(N2CCN(S(=O)(=O)c3ccc(Cl)cc3)CC2)CC1	54.9*	-5.8	-5.4	-0.7	2.0	23.5
NS(=O)(=O)c1ccc(NC(=O)COC(=O)Cn2cnc3ccccc3c2=O)cc1	.	-8.0	.	.	.	.
N=c1c(C(=O)NCc2ccco2)cc2c(=O)n3ccccc3nc2n1CCc1ccccc1	10.9	11.8	20.0	31.6*	13.0	67.7*
Cc1nnc2ccc(-c3ccc(NC(=O)Cc4cccs4)cc3)nn12	-62.2	0.8	15.6	7.0	.	67.6*
O=C1c2cccc3c(N4CCCCC4)ccc(c23)C(=O)N1CCO	-7.0	-2.9	26.7	49.4*	0.0	-35.4
Clc1ccc(CNc2ccc(CNc3ncn[nH]3)cc2)c(Cl)c1	-44.5	4.9	7.6	5.5	.	8.2
O=C(CSc1nnc2c(n1)[nH]c1ccccc12)Nc1ccc2c(c1)OCO2	44.9	2.9	12.6	9.0	-5.0	82.9*
CN(C)S(=O)(=O)c1ccc(Cl)c(C(=O)NNC(=O)c2ccc3c(c2)OCO3)c1	.	0.1	2.7	2.6	.	.
COc1ccc2c(c1)CCCC21NC(=O)N(CC(=O)c2cc(F)ccc2F)C1=O (stereo unspecified)	.	-5.2	-0.1	1.1	.	.
CC(C)C[C@H]1COCCS(=O)(=O)N1Cc1ccc(Cl)c(Cl)c1	.	0.9	-8.8	66.7*	.	.
Cc1ccccc1OCC(=O)N/N=C/c1ccc([N+](=O)[O-])o1	2.8	1.1	17.9	11.0	-2.0	-6.5
COCc1ccccc1C1=CC(=O)C[C@H](c2ccc(OC)cc2)C1	.	7.0	8.4	2.0	.	.
SMILES	Mcl1-Bid inh	GLD-1 TGE inh	MCL1-BIM inh	Bcl-xL primary	Bim-Mcl-1	Mcl1 Noxa PPI
O=C(NC1CCCCC1)c1cccc2c1C(=O)c1ccc(N3CCCC3)cc1S2(=O)=O	.	31.8*	.	.	.	.
COc1cccc(CNC(=O)C2Cc3ccccc3CN2C(C)=O)c1 (stereo unspecified)	.	14.4	4.5	1.4	.	.
COCCCn1c(=S)[nH]c2sc3c(c2c1=O)CCCS3	-89.0	0.2	10.2	9.6	-4.0	65.1*
CCCCCCCC/C=C\CCCCCCCC(=O)O	-73.6	2.0	3.9	4.3	.	63.2*
CCOc1ccc(C(=O)NC(=S)Nc2ccccc2N2CCC(C)CC2)cc1[N+](=O)[O-]	-22.4	0.5	1.6	2.6	-1.0	0.5
Cc1cc(NS(=O)(=O)c2ccc(Nc3nc(-c4ccc(C)c(C)c4)cs3)cc2)no1	9.3	5.9	-2.7	0.9	-1.0	39.2
CCC(=O)NC1=C(Cl)C(=O)C(NC(=O)CC)=C(Cl)C1=O	-183.9	.	.	.	.	92.2*
COc1ccc(OC)c([N+](=O)[O-])c1C(N)=O	-45.1	6.6	18.8	21.6	0.0	55.6*
CC(=O)Nc1nnc(SCc2cccc(F)c2)s1	-2.7	0.1	2.1	47.2*	0.0	7.8
O=C(N=Nc1c(O)n(Cc2ccccc2)c2ccccc12)c1cc2ccccc2cc1O	56.1*	1.8	24.0	9.5	4.0	85.1*
CCCc1nc2oc3ccccc3c(=O)c2c(=O)n1-c1ccc(C)cc1	7.3	-1.4	0.2	4.1	.	2.2
O=C(CCN1C(=O)/C(=C/c2cccc(Br)c2)SC1=S)NNC(=O)c1cccnc1	66.8*	-8.0	4.5	-6.3	7.0	46.0
O=S(=O)(Nc1ccc(S(=O)(=O)N2CCCC2)cc1)c1ccc(F)cc1F	.	0.9	.	.	.	.
O=C(N/N=C/c1c(O)n(-c2ccccc2Cl)c(=O)c2ccccc12)c1cccnc1	-85.8	.	.	.	0.0	55.4*
Cc1ccc(C)c(NC(=O)Cn2nc(-c3ccccc3)nc2-c2ccccc2)c1	56.0*	0.5	7.2	5.8	2.0	-12.6
CCOc1ccc(/C=N/NC(=O)c2cc(-c3ccco3)nc3ccccc23)cc1	-18.6	-1.5	-2.0	-5.1	0.0	44.9
Clc1ccc2c(N/N=C/c3cccc(Br)c3)ccnc2c1	60.5*	-10.3	-27.7	-8.1	10.0	46.9
Clc1ccc2c(N/N=C/c3ccccc3Br)ccnc2c1	63.2*	6.2	7.8	6.3	0.0	58.0*
CCN1CCN(CC(=O)Nc2cc(S(=O)(=O)N3CCCCC3)ccc2Cl)CC1	.	-5.1	.	.	.	.
O=C(C[n+]1cccc2ccccc21)c1ccc(Br)cc1	.	-5.2	-1.1	2.4	.	.
N#Cc1ccc(-c2cccnc2)nc1SCC(=O)c1ccccc1	-17.4	-87.0	20.4	35.8*	.	-10.9
Cc1ccc(C(=O)NNC2=Nc3cccc4cccc2c34)cc1	19.8	6.3	0.1	0.2	-5.0	67.1*
